“And” between values parts separate entries of the source, which are not always exact repeats. Identical values can stand only once. The source made the active and inactive calls.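 Rule for the calls: active = fitted curve rises past 20% activation at a concentration no higher than the top valid tested dose; inactive = activity opposite to the expected signal increase, and the rest.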
Experiment: cell wall integrity pathway activation in yeast – S. cerevisiae reporter strain, C. neoformans project, dry powder, dose response (AID 743130)
Conditions: S. cerevisiae Rlm1-lacZ reporter, luminescence, 4 h, hits give high values; at 35 µM unless noted

Maximal activation, inactive:
c1ccc(OCCn2cnc3ccccc32)cc1 -5.78% [at 1 µM], CCOC(=O)c1c(-c2ccc(OC)cc2)csc1NC(=O)CN(C)CC(=O)N(C)C -2.31% [at 4.2 µM], Cc1ccc(OCCn2cnc3ccccc32)cc1 -5.3% [at 4.2 µM], COC(=O)C1=C(C)N(Cc2ccccc2)C(=S)NC1c1ccc(Br)cc1 (stereo not drawn) 6.99% [at 8 µM], COC(=O)C1=C(C)N(Cc2ccc(Cl)cc2)C(=S)NC1c1ccc(Br)cc1 (stereo not drawn) 9% [at 2.1 µM], Cc1ccccc1OCCn1c(=S)[nH]c2ccccc21 -3.77% [at 1 µM], COC(=O)C1=C(C)N(Cc2ccc(Br)cc2)C(=S)NC1c1ccc(F)cc1 (stereo not drawn) 9.62% [at 16 µM], Cc1cccc(OCCn2c(=S)[nH]c3cc(C(F)(F)F)ccc32)c1 -9% [at 16 µM], CCOC(=O)c1c(-c2ccc(C(C)(C)C)cc2)csc1NC(=O)CN1CCN(C)CC1 6.67% [at 16 µM], Cc1ccc(OCCn2c(SCCO)nc3ccccc32)c(C(C)C)c1 -2.9% [at 2.1 µM], COC(=O)C1=C(C)N(Cc2ccc(F)cc2)C(=S)NC1c1cccc(F)c1 (stereo not drawn) 3.69%, CCOc1ccc(OCCn2c(=S)[nH]c3ccccc32)cc1 -9.4% [at 0.26 µM], O=c1[nH]c2ccccc2n1CCOc1ccccc1 6.24% [at 2.1 µM] and 3.18% [at 2.1 µM]

Source: PubChem BioAssay AID743130 (Broad Institute, 2013)
